Experimental data from PubChem BioAssay (NCATS).
Inconclusive results are not listed. Calls of active or inactive are those of the source. Calls come from the whole dose curve; as a rule, active = well fitted curve in the direction sought with a large enough effect; inconclusive = small, poorly fitted or top-dose-only effect, or another doubt; inactive = no such curve, though single readings can be large; an effect the other way counts as inactive or inconclusive.

Tests used:
CRL-7250 = normal cell line; experiment: Cytotoxic Profiling of Annotated Libraries Using Quantitative High-Throughput Screening (AID 1296008); settings: Five cell lines viability, CellTiter-Glo ATP luminescence, 48-72 h; max response: active compounds read low; note: nearly all actives have a fitted effect of over 60% in size; for max response: % is set by controls: 0 for no effect and ±100 for the full control effect
Procedure, shortened: (§1)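 Cells exposed to compounds for 48 or 72 hr at 37 degrees Celsius. Viability read as ATP-coupled luminescence with CellTiter-Glo after 10 min at room temperature.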

HEK293 = experiment: as above; settings: Five cell lines viability, CellTiter-Glo ATP luminescence, 48-72 h; max response: active compounds read low
Procedure, shortened: as §1

HaCat [1] = experiment: as above; settings: Five cell lines viability, CellTiter-Glo ATP luminescence, 48-72 h; max response: active compounds read low
Procedure, shortened: as §1

KB-3-1 = experiment: as above; settings: Five cell lines viability, CellTiter-Glo ATP luminescence, 48-72 h; max response: active compounds read low
Procedure, shortened: as §1

NIH3T3 [2] = experiment: as above; settings: Five cell lines viability, CellTiter-Glo ATP luminescence, 48-72 h; max response: active compounds read low
Procedure, shortened: as §1

HACAT [3] = experiment: qHTS assay to identify novel small-molecules to repurpose for Merkel cell carcinoma treatment (AID 1296009); settings: MCC and control cell lines, CellTiter-Glo viability, 72 h; at 44.8 µM (top of the series) unless noted; note: nearly all actives have a fitted effect of over 60% in size
Procedure, shortened: (§2)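 Cells were treated for 72 hr at 37 degree celsius with compounds in 8- or 11-point dose response. Viability was read by CellTiter-Glo luminescence, normalized to no-cell (cytotoxicity) and DMSO controls.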

NIH3T3 [4] = experiment: as above; settings: MCC and control cell lines, CellTiter-Glo viability, 72 h; at 44.8 µM (top of the series) unless noted
Procedure, shortened: as §2

C33A = experiment: Primary qHTS to identify gynecologic anti-cancer compounds using libraries of approved drugs and bioactive compounds (AID 1345084); settings: Gynecologic cancer cell panel viability, ATPlite luminescence, 48 h; series mostly up to 57.5 µM; note: % is set by controls: 0 for no effect and ±100 for the full control effect; nearly all actives have a fitted effect of over 55% in size
Procedure, shortened: (§3)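 In this quantitative HTS, cell killing is estimated from loss of ATP-dependent luciferase light. Cells see five compound concentrations over a 48 h exposure.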

CAOV3 = experiment: as above; settings: Gynecologic cancer cell panel viability, ATPlite luminescence, 48 h; series mostly up to 57.5 µM
Procedure, shortened: as §3

CASKI = experiment: as above; settings: Gynecologic cancer cell panel viability, ATPlite luminescence, 48 h; series mostly up to 57.5 µM
Procedure, shortened: as §3

Es-2 = experiment: as above; settings: Gynecologic cancer cell panel viability, ATPlite luminescence, 48 h; series mostly up to 57.5 µM
Procedure, shortened: as §3

HeLa = experiment: as above; settings: Gynecologic cancer cell panel viability, ATPlite luminescence, 48 h; series mostly up to 57.5 µM
Procedure, shortened: as §3

Hek293T = experiment: as above; settings: Gynecologic cancer cell panel viability, ATPlite luminescence, 48 h, control line for the selectivity index; series mostly up to 57.5 µM
Procedure, shortened: as §3

JEG-3 = experiment: as above; settings: Gynecologic cancer cell panel viability, ATPlite luminescence, 48 h; series mostly up to 57.5 µM
Procedure, shortened: as §3

OV90 = experiment: as above; settings: Gynecologic cancer cell panel viability, ATPlite luminescence, 48 h; series mostly up to 57.5 µM
Procedure, shortened: as §3

CCCc1[nH]nc2c1C(c1cc(Cl)cc(Cl)c1O)C(C#N)=C(N)O2 (stereo not given)
inactive: max response (CRL-7250) -0.63% | max response (HEK293) -17.1% | outcome (HaCat [1]) | outcome (KB-3-1) | outcome (NIH3T3 [2]) | outcome (HACAT [3]) | outcome (NIH3T3 [4]) | Potency (C33A) | Potency (CAOV3) | outcome (CASKI) | Potency (Es-2) | Potency (HeLa) | Potency (Hek293T) | Potency (JEG-3) | Potency (OV90)

CC1C2=CC(=O)OC2(O)CC2C1C(O)CC1C(C)(CO)CCCC21C (stereo not given)
inactive: outcome (CRL-7250) | max response (HEK293) 2.57% | outcome (HaCat [1]) | max response (KB-3-1) 0.829% | outcome (NIH3T3 [2]) | outcome (HACAT [3]) | outcome (NIH3T3 [4]) | Potency (C33A) | Potency (CAOV3) | outcome (CASKI) | Potency (Es-2) | Potency (HeLa) | Potency (Hek293T) | Potency (JEG-3) | Potency (OV90)

CC1=C(CO)CC(C(C)C2CCC3C4CC=C5CC(OC6OC(COC7OC(CO)C(O)C(O)C7O)C(O)C(O)C6O)CC(O)C5(C)C4CCC23C)OC1=O (stereo not given)
inactive: outcome (CRL-7250) | max response (HEK293) -8.19% | outcome (HaCat [1]) | max response (KB-3-1) -0.551% | outcome (NIH3T3 [2]) | outcome (HACAT [3]) inactive [at 17.4 µM] | outcome (NIH3T3 [4]) inactive [at 17.4 µM] | Potency (C33A) | Potency (CAOV3) | outcome (CASKI) | Potency (Es-2) | Potency (HeLa) | Potency (Hek293T) | Potency (JEG-3) | Potency (OV90)

CC1CC2OCC3(O)CCC(O)C(C14CC(c1ccoc1)OC4=O)C23CO (stereo not given)
inactive: outcome (CRL-7250) | max response (HEK293) -3.58% | outcome (HaCat [1]) | max response (KB-3-1) 9.94% | outcome (NIH3T3 [2]) | outcome (HACAT [3]) | outcome (NIH3T3 [4]) | Potency (C33A) | Potency (CAOV3) | outcome (CASKI) | Potency (Es-2) | Potency (HeLa) | Potency (Hek293T) | Potency (JEG-3) | Potency (OV90)

C[C@@H]1CC[C@]2(C(=O)O)CC[C@]3(C)C(=CCC4[C@@]5(C)C[C@@H](O)[C@H](O)[C@@](C)(CO)C5CC[C@]43C)C2[C@H]1C (stereo not given in full)
inactive: max response (CRL-7250) -10.8% | max response (HEK293) 4.76% | outcome (HaCat [1]) | max response (KB-3-1) 3.75% | outcome (NIH3T3 [2]) | outcome (HACAT [3]) inactive [at 17.4 µM] | outcome (NIH3T3 [4]) inactive [at 17.4 µM] | Potency (C33A) | Potency (CAOV3) | outcome (CASKI) | Potency (Es-2) | Potency (HeLa) | Potency (Hek293T) | Potency (JEG-3) | Potency (OV90)

C=C[C@H]1[C@H](O[C@@H]2O[C@H](CO)[C@@H](O)[C@H](OC(=O)/C=C/c3ccc(O)c(OC)c3)[C@H]2O)OC=C2C(=O)OCC[C@]21O
inactive: max response (CRL-7250) -3.95% | max response (HEK293) -3.81% | outcome (HaCat [1]) | max response (KB-3-1) 6.87% | outcome (NIH3T3 [2]) | outcome (HACAT [3]) inactive [at 17.4 µM] | outcome (NIH3T3 [4]) inactive [at 17.4 µM] | Potency (C33A) | Potency (CAOV3) | outcome (CASKI) | Potency (Es-2) | Potency (HeLa) | Potency (Hek293T) | Potency (JEG-3) | Potency (OV90)

Cc1occc(=O)c1O[C@@H]1O[C@H](CO)[C@@H](O)[C@H](O)[C@H]1O
inactive: max response (CRL-7250) -1.36% | max response (HEK293) 2.23% | outcome (HaCat [1]) | outcome (KB-3-1) | outcome (NIH3T3 [2]) | outcome (HACAT [3]) | outcome (NIH3T3 [4]) | Potency (C33A) | Potency (CAOV3) | outcome (CASKI) | Potency (Es-2) | Potency (HeLa) | Potency (Hek293T) | Potency (JEG-3) | Potency (OV90)

C=C1C(O)C(O)C2(CC3C(C)=CCC4C(C)(C(=O)O)CCCC34C)OC2C1O (stereo not given)
inactive: max response (CRL-7250) -4.59% | max response (HEK293) 1.46% | outcome (HaCat [1]) | max response (KB-3-1) 2.87% | outcome (NIH3T3 [2]) | outcome (HACAT [3]) | outcome (NIH3T3 [4]) | Potency (C33A) | Potency (CAOV3) | outcome (CASKI) | Potency (Es-2) | Potency (HeLa) | Potency (Hek293T) | Potency (JEG-3) | Potency (OV90)

CC1=C[C@@H]2[C@H]3[C@@H]4O[C@@](C)(CC[C@H]4O)[C@H]3CC(=O)[C@]23C(=O)N[C@@H](CC(C)C)[C@@H]3[C@@H]1C
inactive: outcome (CRL-7250) | max response (HEK293) 4.29% | outcome (HaCat [1]) | max response (KB-3-1) 9.19% | outcome (NIH3T3 [2]) | outcome (HACAT [3]) | outcome (NIH3T3 [4]) | Potency (C33A) | Potency (CAOV3) | outcome (CASKI) | Potency (Es-2) | Potency (HeLa) | Potency (Hek293T) | Potency (JEG-3) | Potency (OV90)

CC(C)=CCC[C@@](C)(O)[C@H]1CC[C@]2(C)[C@@H]1[C@H](O)CC1[C@@]3(C)CC[C@H](O[C@@H]4O[C@H](CO)[C@@H](O)[C@H](O)[C@H]4O[C@@H]4O[C@H](CO)[C@@H](O)[C@H](O)[C@H]4O)C(C)(C)[C@@H]3CC[C@]12C (stereo not given in full)
inactive: max response (CRL-7250) 4.67% | max response (HEK293) 1.62% | outcome (HaCat [1]) | outcome (KB-3-1) | outcome (NIH3T3 [2]) | outcome (HACAT [3]) inactive [at 17.4 µM] | outcome (NIH3T3 [4]) inactive [at 17.4 µM] | Potency (C33A) | Potency (CAOV3) | outcome (CASKI) | Potency (Es-2) | Potency (HeLa) | Potency (Hek293T) | Potency (JEG-3) | Potency (OV90)

COC(=O)C1=CO[C@@H](O[C@@H]2O[C@H](CO)[C@@H](O)[C@H](O)[C@H]2O)[C@@H]2C(C)CC(=O)[C@]12O (stereo not given in full)
inactive: max response (CRL-7250) 4.9% | max response (HEK293) -0.581% | outcome (HaCat [1]) | max response (KB-3-1) 1.82% | outcome (NIH3T3 [2]) | outcome (HACAT [3]) inactive [at 17.4 µM] | outcome (NIH3T3 [4]) inactive [at 17.4 µM] | Potency (C33A) | Potency (CAOV3) | outcome (CASKI) | Potency (Es-2) | Potency (HeLa) | Potency (Hek293T) | Potency (JEG-3) | Potency (OV90)

CC(C)=CCC[C@](C)(O[C@@H]1O[C@H](CO[C@@H]2OC[C@H](O)[C@H](O)[C@H]2O)[C@@H](O)[C@H](O)[C@H]1O)[C@H]1CC[C@]2(C)[C@@H]1[C@H](O)C[C@@H]1[C@@]3(C)CC[C@H](O[C@@H]4O[C@H](CO)[C@@H](O)[C@H](O)[C@H]4O[C@@H]4O[C@H](CO)[C@@H](O)[C@H](O)[C@H]4O)C(C)(C)[C@@H]3CC[C@]12C
inactive: outcome (CRL-7250) | max response (HEK293) 3.96% | outcome (HaCat [1]) | max response (KB-3-1) 1.14% | outcome (NIH3T3 [2]) | outcome (HACAT [3]) inactive [at 17.4 µM] | outcome (NIH3T3 [4]) inactive [at 17.4 µM] | Potency (C33A) | Potency (CAOV3) | outcome (CASKI) | Potency (Es-2) | Potency (HeLa) | Potency (Hek293T) | Potency (JEG-3) | Potency (OV90)
